Each structure is given as a SMILES string. Activity calls are given as the source filed them. Unless noted, no rule for the calls is given here.

For assay [1], the system named is XIP peptide (Xip251-270) binding. As to the kind of experiment: XIP fragment 251-270 binding compounds – biochemical, small-molecule microarray, fluorescence 635/667 nm, 0.1 µg/mL protein, primary screen (AID 1182). The following applies: fluorescent protein binding, 635 nm, higher = more signal, called active from +8 up or from −8 down.
Another assay deals with XIP peptide (Xip251-270). Briefly: compounds binding XIP fragment 251-270 – biochemical, small-molecule microarray, fluorescence 635/667 nm, 0.5 µg/mL protein, primary screen (AID 1183). The note with it: fluorescence 635 nm, higher = more signal.
The nature of assay [2]: blood-stage malaria parasite viability loss – strain 3D7, DAPI fluorescence, 100 nL, primary screen (AID 1184).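 Also: parasites grown inside human red blood cells in medium with human serum.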 The following applies: P. falciparum 3D7 growth, 3 d, higher = more signal.
The target of assay [3] is Homeobox protein Hox-A13 (Mus musculus) (UniProt Q62424). As to the kind of experiment: disruptors of Hoxa13 oligonucleotide interaction – biochemical, fluorescence polarization, labeled oligonucleotide, primary screen (AID 1185). The note with it: Hoxa13:DNA binding, 15 min, higher = more signal, called active from +8 up or from −8 down. (Polarisation of emitted light reports the rotation of a fluorescent probe.)
Chain of Homeobox protein Hox-A13 (Mus musculus) (Q62424 whole entry, looked up): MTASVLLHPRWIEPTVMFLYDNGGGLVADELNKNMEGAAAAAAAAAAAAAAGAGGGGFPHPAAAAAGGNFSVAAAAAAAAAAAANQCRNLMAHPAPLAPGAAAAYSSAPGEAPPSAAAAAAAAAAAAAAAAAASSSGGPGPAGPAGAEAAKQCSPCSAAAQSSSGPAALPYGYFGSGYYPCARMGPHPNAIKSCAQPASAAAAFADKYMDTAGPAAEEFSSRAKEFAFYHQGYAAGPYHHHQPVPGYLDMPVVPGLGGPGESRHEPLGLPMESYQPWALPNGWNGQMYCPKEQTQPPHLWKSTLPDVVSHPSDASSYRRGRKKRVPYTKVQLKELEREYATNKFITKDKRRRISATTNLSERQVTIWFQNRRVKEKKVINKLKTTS

The nature of assay [4]: blockers of DNA damage checkpoint Chk1 activation – imaging, HeLa, hydroxyurea, phospho-Chk1 antibody, percent positive cells, primary screen (AID 1186). The following applies: hydroxyurea-induced phospho-Chk1 immunofluorescence imaging, higher = more signal.
Assay [5] in a line: blockers of DNA damage checkpoint Chk1 activation – imaging, HeLa, hydroxyurea, phospho-Chk1 nuclear intensity, primary screen (AID 1187). The note with it: hydroxyurea-induced phospho-Chk1 immunofluorescence imaging, higher = more signal.

For `CN1C(=O)C2C=CC(C(O)c3cccc4ccccc34)N(NC(=O)OC(C)(C)C)C2C1=O` (stereo unspecified), the composite z-score in assay [1] is 0.704 (inactive); in the assay with XIP peptide (Xip251-270) it was 0.586. Besides, the z-score is 0.99 in assay [2], -3.88 (inactive) in assay [3], 0.326 (inactive) in assay [4] and -0.397 (inactive) in assay [5].
For the compound `NC(=O)NCC#Cc1ccc2c(c1)[C@]1(C(=O)N2)[C@H](c2ccc(OCCO)cc2)N2[C@H](c3ccccc3)[C@H](c3ccccc3)OC(=O)[C@H]2[C@@H]1C(=O)N1CCCCCCC1`, the composite z-score in assay [1] was 2.2 (inactive); with XIP peptide (Xip251-270) it was 0.501. In addition, the z-score in assay [2] was -0.765; in assay [3], -9.12 (active); in assay [4] it was -0.0375 (inactive); in assay [5] it was -0.265 (inactive).
Turning to `C=CC[C@@]1(C(=O)NCC(O)CO)N=C(c2ccc(OCCCO)cc2)O[C@@H]1c1ccccc1` (stereo partly specified), the composite z-score in assay [1] was 2.6 (inactive); in the assay with XIP peptide (Xip251-270), 0.691. Besides, the z-score is -0.869 in assay [2], -4.25 (inactive) in assay [3], -0.379 (inactive) in assay [4] and -0.244 (inactive) in assay [5].
With `CN(C)C(=O)[C@@]1(Cc2ccccc2N=[N+]=[N-])N=C(c2ccc(OCCCO)cc2)O[C@H]1c1ccccc1N=[N+]=[N-]`, the composite z-score is 0.976 (inactive) in assay [1] and 0.596 with XIP peptide (Xip251-270). For the same compound, the z-score in assay [2] is -2.32; in assay [3], -4.6 (inactive); in assay [4] it was 0.0092 (inactive); in assay [5], 0.398 (inactive).
Take `COC(=O)C(CC#Cc1ccc2c(c1)[C@]1(C(=O)N2)[C@H](c2ccc(O)cc2)N2[C@H](c3ccccc3)[C@H](c3ccccc3)OC(=O)[C@H]2[C@@H]1C(N)=O)C(=O)OC`: the composite z-score is -0.609 (inactive) in assay [1] and -2.27 in the assay with XIP peptide (Xip251-270). Besides, the z-score in assay [2] is 0.38; in assay [3], 0.452 (inactive); in assay [4] it was -0.174 (inactive); in assay [5] it was -0.279 (inactive).
For `C=CCOC(=O)[C@@H]1[C@H]2C(=O)O[C@H](c3ccccc3)[C@H](c3ccccc3)N2[C@H](c2ccc(OCCOC(=O)[C@H]3C[C@H]4C(=O)N[C@@H](Cc5ccccc5)C(=O)N4[C@H]3c3cccc(OCCO)c3)cc2)[C@@]12C(=O)Nc1ccc(I)cc12`, the composite z-score is 2.12 (inactive) in assay [1] and 0.813 with XIP peptide (Xip251-270). In addition, the z-score in assay [2] is 0.143; in assay [3], 6.79 (inactive); in assay [4] it was -0.173 (inactive); in assay [5], 0.0575 (inactive).
On to `C[C@H]1ON(c2ccccc2)[C@@H](c2ccccc2)[C@@H]1C(=O)N1C(=O)OC[C@@H]1c1ccccc1`, for which the composite z-score in assay [1] was -0.222 (inactive); in the assay on XIP peptide (Xip251-270) it was 0.195. The z-score in assay [2] was -0.968; in assay [3] it was -2.12 (inactive); in assay [4] it was -0.134 (inactive); in assay [5] it was -0.154 (inactive).
In the case of `COc1ccc(CCNC(=O)[C@@H]2c3ccccc3C(=O)N(Cc3ccccc3)[C@H]2c2ccc(CO)cc2)cc1`, the figures for the composite z-score (in assay [1]; with XIP peptide (Xip251-270)) were 1.09 (inactive) and 0.619, respectively. The z-score was -1.08 in assay [2], -3.2 (inactive) in assay [3], -0.938 (inactive) in assay [4] and -1.38 (inactive) in assay [5].
Consider `O=C1O[C@H](c2ccccc2)[C@H](c2ccccc2)N2[C@H]1[C@@H](C(=O)NC[C@H](O)c1ccccc1)[C@]1(C(=O)Nc3ccccc31)[C@H]2c1ccccc1OCCO`, for which the composite z-score in assay [1] is 2.18 (inactive); with XIP peptide (Xip251-270) it was 0.807. In addition, the z-score in assay [2] was -0.635; in assay [3], -3.48 (inactive); in assay [4], -0.517 (inactive); in assay [5], -0.538 (inactive).
For `CCOC(=O)C[C@H]1[C@H](OC(=O)c2ccccc2-c2ccccc2)[C@@H](NC(=O)c2ccccc2)c2cc(OCCCO)ccc2N1C(=O)Cc1ccc(OC)cc1`, the composite z-score is -0.231 (inactive) in assay [1] and -0.73 in the assay with XIP peptide (Xip251-270). In addition, the z-score in assay [2] is -0.375; in assay [3], -2.77 (inactive); in assay [4] it was 0.237 (inactive); in assay [5], 0.356 (inactive).
For `COCCCNC(=O)[C@]1(Cc2ccccc2CN=[N+]=[N-])N=C(c2ccc(OCCCO)cc2)O[C@@H]1c1ccccc1CN=[N+]=[N-]`, the results for the composite z-score (in assay [1]; in the assay with XIP peptide (Xip251-270)) were 0.22 (inactive) and 0.744, respectively. In addition, the z-score was -2.48 in assay [2], -2.43 (inactive) in assay [3], -0.0731 (inactive) in assay [4] and -0.303 (inactive) in assay [5].
On to `C=CCC(OC(C)=O)[C@@H]1[C@@H](N(Cc2ccc(-c3ccccc3)cc2)C(=O)Cc2ccc(OC)cc2)c2cc(OCCCO)ccc2N1C(=O)c1ccc(-c2ccccc2)cc1` (stereo partly specified), for which the composite z-score in assay [1] is -0.0622 (inactive); in the assay on XIP peptide (Xip251-270) it was -0.698. Moreover, the z-score in assay [2] was -2.91; in assay [3] it was -1.52 (inactive); in assay [4] it was -0.244 (inactive); in assay [5] it was 0.158 (inactive).
Regarding `C=C(CCCC)/C(=C/C[C@@H](OC(=O)c1ccncc1)c1ccccc1OCCO)c1cc(C(=O)OC)ccc1OC`, the values for the composite z-score (in assay [1]; in the assay on XIP peptide (Xip251-270)) were 0.711 (inactive) and -0.127, respectively. Besides, the z-score in assay [2] is -2.98; in assay [3], -3.47 (inactive); in assay [4] it was -0.585 (inactive); in assay [5] it was 0.185 (inactive).
Take `COC(=O)[C@@]1(Cc2ccc(F)cc2)[C@@H]2[C@@H](CC(=O)[C@H]2CC(=O)C(=O)N2CCCC2)CN1C(=O)c1ccccc1`: the composite z-score was 0.112 (inactive) in assay [1] and 0.663 in the assay with XIP peptide (Xip251-270). Also, the z-score in assay [2] is -1.44; in assay [3] it was -2.66 (inactive); in assay [4], 0.853 (inactive); in assay [5], 1.01 (inactive).
With `[N-]=[N+]=NCc1ccccc1C[C@@]1(C(=O)NCCN2CCOCC2)N=C(c2ccc(OCCCO)cc2)O[C@@H]1c1ccccc1CN=[N+]=[N-]`, the composite z-score in assay [1] was 0.607 (inactive); in the assay with XIP peptide (Xip251-270), 0.743. For the same compound, the z-score in assay [2] was -2.22; in assay [3], -11.2 (active); in assay [4], 0.243 (inactive); in assay [5], 0.693 (inactive).
As for `CCOc1cc(C(O)C2C=CC3C(=O)NC(=O)C3N2Nc2ccccn2)ccc1O` (stereo unspecified), the composite z-score in assay [1] is 0.113 (inactive); in the assay with XIP peptide (Xip251-270), 0.0151. Besides, the z-score is -0.296 in assay [2], -0.998 (inactive) in assay [3], 0.861 (inactive) in assay [4] and 0.746 (inactive) in assay [5].
